{"source": "PubChem BioAssay AID493194", "about": "(Broad Institute, 2011)", "note": "Entries with a potency or affinity are not part of this list. Records with an inconclusive call do not appear. Values without a mark were called inactive.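 The calls were made as follows: active = a valid curve of falling signal whose half-effect concentration is at most ten times the top tested dose; inconclusive = flat curve at 30 to 70% inhibition, or poor fit; inactive = signal rise, flat within 30%, or potency beyond limit.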"}
{"biological_target": "Scavenger receptor class B member 1 (Mus musculus) (UniProt Q61009)", "sequence (Q61009 whole entry, looked up)": "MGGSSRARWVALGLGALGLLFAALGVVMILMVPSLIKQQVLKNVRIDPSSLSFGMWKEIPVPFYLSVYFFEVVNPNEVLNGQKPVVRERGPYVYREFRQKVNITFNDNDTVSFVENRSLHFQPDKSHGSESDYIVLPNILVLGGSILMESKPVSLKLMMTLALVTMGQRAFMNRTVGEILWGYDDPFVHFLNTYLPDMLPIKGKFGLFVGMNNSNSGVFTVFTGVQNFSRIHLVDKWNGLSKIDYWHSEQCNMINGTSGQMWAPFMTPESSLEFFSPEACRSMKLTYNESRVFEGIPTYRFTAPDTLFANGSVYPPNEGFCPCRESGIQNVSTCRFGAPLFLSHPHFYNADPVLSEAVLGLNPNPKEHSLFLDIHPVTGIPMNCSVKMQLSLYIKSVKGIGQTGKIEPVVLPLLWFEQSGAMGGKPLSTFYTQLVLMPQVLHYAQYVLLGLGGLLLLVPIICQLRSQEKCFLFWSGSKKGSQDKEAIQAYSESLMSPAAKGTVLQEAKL", "assay": "mouse SR-BI DiI-HDL uptake blockers – ldlA[mSR-BI] cells, fluorescence, cherry pick, dose response (AID 493194);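 also: CHO cells lacking LDL receptor and overexpressing mouse SR-BI; cellular uptake of fluorescently labeled HDL measured as cell fluorescence; 0% = median of neutral control wells and -100% = median of positive control wells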", "details": "CHO ldlA[mSR-BI] DiI-HDL uptake fluorescence, 3 h; series mostly up to 35 µM; activity change, negative = inhibition: at the top concentration", "units": {"activity change, negative = inhibition": "%"}}
{"smiles": "CCCCCCn1c(=O)c(C(=O)Nc2cnccn2)c(O)c2ccccc21", "activity change, negative = inhibition": 64.8}
{"smiles": "CC(C)(C)c1ccc(S(=O)(=O)N2CC3CC(C2)c2cccc(=O)n2C3)cc1", "note": "(configuration not stated)", "activity change, negative = inhibition": -4.36}
{"smiles": "O=S1(=O)N(CCN2CC=C(c3c[nH]c4cc(F)ccc34)CC2)c2cccc3c2N1CCC3", "activity change, negative = inhibition": 0.978}
{"smiles": "COc1ccc(NC(=O)C2C3CCC(O3)C2C(=O)O)c(OC)c1", "note": "(configuration not stated)", "activity change, negative = inhibition": 37.1}
{"smiles": "CNC1(c2ccc(F)cc2)CCCCC1", "activity change, negative = inhibition": 6.55}
{"smiles": "O=C(Nc1ccccc1F)OC1CN2CCC1CC2", "note": "(configuration not stated)", "activity change, negative = inhibition": 31}
{"smiles": "O=c1cccc2n1CC1CC2CN(S(=O)(=O)c2cc(Cl)ccc2Cl)C1", "note": "(configuration not stated)", "activity change, negative = inhibition": 8.09}
